# This is a sample that favours compounds with a hit; in the whole collection about 9.6% have one here.
# Insulin prom up – MIN6 insulin promoter up-regulation; MIN6 insulin promoter-GFP reporter, high-content imaging; stronger effect = higher value; z-score at 5 µM; 0.3% of 190,000 active; AID 1625;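 active means z-score above 3 at 5 µM with at least 500 cells counted in the well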
# PTEN del growth – growth suppressors of cells with PTEN tumor suppressor deletion. viability, % at 10 µM. HCT116 PTEN-null viability, CellTiter-Glo, 60 h; stronger effect = lower value. 1.2% of 140,000 active. AID 827;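 active means viability at or below a set limit, 4 SD under the median of all tested compounds, cut at about 3.7% in these data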;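 further: PTEN knockout HCT116 line with beta catenin targeted HCT116 as companion control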
# Lmaj promast – inhibitors of Leishmania major promastigote growth; Leishmania major promastigotes, resazurin fluorescence viability; inhibition, % at 10 µM; 9% of 200,000 active; in the data active means inhibition above about 50%;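 further: promastigotes grown with compound for 44 hours at 28 °C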
# HCT116 bCat-KO – beta-catenin-lacking colon tumor cell growth suppression | HCT116 beta-catenin knockout viability, CellTiter-Glo, 60 h; stronger effect = lower value | viability, % at 10 µM | 1.5% of 140,000 active | AID 818;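 active means viability at or under a set limit, the compound median less 4 SD, cut at about 6% in these data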;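 further: 0% = Hyamine 1622 control at 20 µM and 100% = untreated cell control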
# INS promoter inh – TRM-6 insulin promoter activity inhibition. TRM-6 cells (human fetal islet line), insulin promoter-eGFP reporter, imaging; reporter expression induced with tamoxifen. inhibition, % at 2 µM. 0.9% of 130,000 active. AID 1273;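 active means inhibition above the mean plus 3 SD, with well images judged a real hit on visual review, cut at about 60% in these data, passing the limit was not always enough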
# Autophagy HCS – autophagy modulation, high-content screen; MEF GFP-LC3 puncta imaging; test concentration mostly 10 µM; calls only at 10 µM (by protocol); 0.98% of 190,000 active; AID 463193;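 active means percentage of spot-positive cells more than 3 SD above its plate mean, without a fluorescence outlier flag or 80% toxicity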;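 further: spot-positive cell cutoff set from DMSO-treated cells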
# The depositor's hits bear a star; i = inactive; ? = inconclusive; . = not tested or not shown; + = active, no number.
SMILES,Insulin prom up,PTEN del growth,Lmaj promast,HCT116 bCat-KO,INS promoter inh,Autophagy HCS
COc1ccccc1OCCN1C(=O)S/C(=C\c2ccco2)C1=O,-1.16,89.1,54.7*,82.8,.,i
CC(C)(C)c1nnc(N/N=C/c2ccccc2O)n(N)c1=O,-2.21,15.4,97.9*,15.4,30.0,i
O=C(NCCCn1ccnc1)C(=O)NCC(c1ccco1)N1CCN(c2ccccc2)CC1 (centres undefined),0.27,.,-0.5,.,.,i
COc1nc(NCc2ccco2)nc(NC2CCCCC2)n1,.,96.3,18.9,91.5,?,i
Nc1c(C(=O)NCc2ccco2)c2nc3ccccc3nc2n1CCc1ccc(F)cc1,.,26.1,99.1*,28.4,-11.1,i
Cc1c(CCOC(=O)C23CC4(C)CC(C)(CC(C)(C4)C2)C3)sc[n+]1CC(=O)c1ccccc1,-1.87,.,23.0,.,-5.3,i
O=C(Nc1ccccc1)C1=C[C@@H](C2CCCCC2)C[C@@H](OCc2ccc(CO)cc2)O1,-0.64,.,96.6*,.,.,i
CCn1c(CNc2ccccc2Cl)nnc1SCCN1CCCCC1,-0.52,104.4,0.6,91.0,-43.8,i
CN1/C(=C\C=C2/SC(=S)N(CC(=O)O)C2=O)C(C)(C)c2ccccc21,-0.25,.,46.9,.,.,i
Cc1nn(Cc2ccc(F)cc2)c2sc(C(=O)Nc3ccccc3N3CCOCC3)cc12,-0.45,86.8,34.5,92.4,0.0,i
Cn1cc(CC(=O)NCCCN2CCCC2)c2ccccc21,0.46,99.9,5.1,101.2,i,i
CC(C)SCCCCOc1ccc2ccccc2c1,0.85,75.5,72.0*,65.8,.,i
C=C(C)CN=c1scc(C)n1/N=C/c1ccco1,0.58,84.8,7.8,76.6,.,i
C=CCN1C(=O)/C(=C2/Sc3ccccc3N2C)SC1=Nc1ccccc1C,-0.59,71.9,1.7,84.2,35.7,i
Cc1c(C(=O)NCC2COc3ccccc3O2)oc2ccc(S(=O)(=O)N(C)C3CCCCC3)cc12 (centres undefined),-0.36,75.2,53.3*,73.7,22.6,i
Cc1cc(C(=O)Nc2ccc3c(c2)OCCO3)c2ccccc2n1,0.31,.,-1.9,.,.,i
CC1CCN(C2=C(NS(=O)(=O)c3ccccc3)C(=O)c3ccccc3C2=O)CC1,1.16,.,.,.,.,.
CCN(CC)c1ccc(/C=N/NC(=O)c2c(Cl)cnn2C)c(O)c1,0.95,12.7,98.7*,16.3,55.2,i
Cc1ccc(-c2cc3c(N=O)c4ccccc4c-3n[nH]2)cc1,0.43,.,40.5,.,-7.7,i
C/C(=N\NC(=O)C1CCCN(S(=O)(=O)c2ccccc2)C1)c1ccncc1 (centres undefined),-0.56,93.4,-0.4,89.2,30.4,i
Oc1c(CN2CCOCC2)cc(-c2ccccc2)cc1CN1CCOCC1,.,98.1,4.0,91.9,-45.5,i
COc1cccc(C(=O)NC(C)c2ccc(Br)cc2)c1 (centres undefined),0.24,94.9,60.5*,99.2,16.7,i
CCOC(=O)c1nc(Nc2ccc(C(=O)O)cc2)c2ccccc2n1,0.45,90.7,-1.4,102.5,.,i
COc1c(C)cc(C(=O)C2CCCN(Cc3cccc4nccnc34)C2)cc1C (centres undefined),-0.59,.,99.3*,.,.,i
O=S(=O)(Nc1cccc2ncccc12)c1cccs1,-0.47,1.5*,100.1*,1.7*,.,i
SMILES,Insulin prom up,PTEN del growth,Lmaj promast,HCT116 bCat-KO,INS promoter inh,Autophagy HCS
C/C(=N\Nc1ccc(Cl)c(Cl)c1)c1ccc(-n2ccnc2)cc1,-0.29,68.3,57.6*,75.1,5.4,i
O=C(NC1CCCCC1)N(Cc1ccccc1)Cc1ccco1,-0.85,80.4,54.7*,69.8,-52.6,i
O=C(Nc1ncc(S(=O)(=O)c2ccc([N+](=O)[O-])cc2)s1)c1ccccc1F,0.06,.,.,.,.,.
CCNC(=S)Nc1cc(Cl)ccc1Oc1ccccc1,0.21,71.6,66.7*,71.5,0.0,i
C=CCSc1cc(C)nc2c(-c3ccccc3)cnn12,-0.17,.,.,.,.,.
CCOC(=O)c1sc2nc(CC(=O)OC)nc(NCCN3CCOCC3)c2c1C,-0.58,94.5,4.0,95.2,-8.3,i
CCN1CCN(c2ncc3c(n2)CC(c2ccc(OC)c(OC)c2)CC3=O)CC1 (centres undefined),-2.35,47.0,99.3*,55.3,.,i
OCCC1CN(Cc2cnc(-c3cccc4ccccc34)nc2)CCN1C1CCCCC1 (centres undefined),.,.,25.6,.,.,+
COc1cc(/C=C/C(=O)OCC(=O)N2CCc3ccccc3C2)ccc1O,0.38,89.2,75.9*,96.0,32.5,i
